Out of some 39,000 compounds screened, about 220 (0.56%) showed activity. Only a selection was taken, and actives are over-represented in it overall. Values without a mark were called inactive.
tested on: Escherichia coli K-12 BW25113; experiment: relative growth (OD600 normalised to plate interquartile mean) (fraction); higher = less growth inhibition, active = 0.2 or less; settings: 50 µM; LB; incubation time: overnight (16-24 h)
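Further: Wild-type cells incubated without shaking, value is the mean of two biological replicates.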

Row | SMILES | relative growth
1 | Cc1ccc(S(=O)(=O)N(C)C[C@H]2Oc3c(NC(=O)c4cnccn4)cccc3C(=O)N([C@H](C)CO)C[C@@H]2C)cc1 | 0.975
2 | COc1ccc(NC(=O)N(C)C[C@H]2OCCCC[C@@H](C)Oc3ccc(NC(=O)c4ccccc4)cc3C(=O)N([C@@H](C)CO)C[C@H]2C)cc1 | 0.994
3 | COc1ccc(S(=O)(=O)Nc2ccc3c(c2)C(=O)N([C@H](C)CO)C[C@H](C)[C@H](CN(C)C(=O)Nc2ccccc2)OCCCC[C@@H](C)O3)cc1 | 0.996
4 | CCN1CCN(C(=O)NC(C(=O)NC2C(=O)N3C2SC(C)(C)C3C(=O)[O-])c2ccccc2)C(=O)C1=O.[Na+] (stereo not drawn) | 0.0465 (active)
5 | CC(=O)O | 1.01
6 | CO[C@@H]1CN(C)C(=O)c2cc(NS(=O)(=O)CC(F)(F)F)ccc2OC[C@@H](C)N(C(=O)c2ccc3c(c2)OCO3)C[C@H]1C | 0.937
7 | CNC1C(O)C(NC)C2OC3(O)C(=O)CC(C)OC3OC2C1O.Cl.Cl (stereo not drawn) | 0.048 (active)
8 | C[C@@H]1CN([C@H](C)CO)C(=O)c2cc(NS(=O)(=O)c3ccc(F)cc3)ccc2O[C@@H](C)CCCCO[C@@H]1CN(C)Cc1ccc(C(=O)O)cc1 | 1
9 | C=C(CC[C@@H](C)[C@H]1CC[C@@]2(C)C3=C(C[C@H](O)[C@]12C)[C@@]1(C)CC[C@@H](OC(=O)CC(=O)O)C(C)(C)[C@@H]1CC3)[C@@H](C)C(=O)O | 0.89
10 | CC(C)NC(=O)Nc1ccc2c(c1)C(=O)N([C@H](C)CO)C[C@H](C)[C@@H](CN(C)CC1CCCCC1)OCCCC[C@@H](C)O2 | 0.975
11 | CC1(C)S[C@@H]2[C@H](NC(=O)[C@H](N)c3ccccc3)C(=O)N2[C@H]1C(=O)OCOC(=O)[C@@H]1N2C(=O)C[C@H]2S(=O)(=O)C1(C)C | 0.107 (active)
12 | CO[C@H]1/C=C\O[C@@]2(C)Oc3c(C)c(O)c4c(O)c(c(/C=N/N=C/N5CCCCC5)c(O)c4c3C2=O)NC(=O)/C(C)=C\C=C/[C@H](C)[C@H](O)[C@@H](C)[C@@H](O)[C@@H](C)[C@H](OC(C)=O)[C@@H]1C | 0.65
13 | CC(C)CC#Cc1ccc2c(c1)O[C@H](CN(C)C(=O)NC1CCCC1)[C@H](C)CN([C@@H](C)CO)S2(=O)=O | 0.997
14 | CCCCCCCCCCCCCCCCCCCC(=O)N[C@H]1CC[C@@]2(C)[C@@H](C1)C[C@@H](O)[C@@H]1[C@@H]2C[C@H](O)[C@]2(C)[C@@H]([C@H](C)CCC(=O)O)CC[C@@H]12 | 1.02
15 | COc1cc(N)ccn1 | 1.07
16 | COc1cc(N2CCC3(CC2)CNC(=O)CO3)ncn1 | 0.968
17 | Cc1scc2c1N(C(=O)CN1CCN(C)CC1)c1ccccc1NC2=O.Cl | 0.044 (active)
18 | CC(C)(C)CC(C)(C)c1ccc(OCCOCC[N+](C)(C)Cc2ccccc2)cc1.[Cl-] | 0.0469 (active)
19 | CC1(C)SC2C(NC(=O)C(C(=O)[O-])c3ccccc3)C(=O)N2C1C(=O)[O-].[Na+].[Na+] (stereo not drawn) | 1.1
20 | CO/N=C(\C(=O)N[C@@H]1C(=O)N2C(C(=O)O)=C(CSc3nnnn3C)CS[C@H]12)c1csc(N)n1 | 0.0456 (active)
21 | CNC[C@@H]1Oc2cc(C#CCN(C)C)ccc2S(=O)(=O)N([C@@H](C)CO)C[C@H]1C | 0.981

Row | SMILES | relative growth
22 | O=c1c(O[C@@H]2O[C@H](CO)[C@@H](O)[C@H](O)[C@H]2O)c(-c2ccc(O)c(O)c2)oc2cc(O)cc(O)c12 | 1.04
23 | CCn1cc(C(=O)O)c(=O)c2cc(F)c(N3CCNCC3)cc21 | 0.0456 (active)
24 | CC(C)(C)c1cc2[nH]c(N)nc(=N)n2n1 | 1.01
25 | COc1ccc(S(=O)(=O)Nc2ccc3c(c2)C(=O)N([C@@H](C)CO)C[C@@H](C)[C@H](CN(C)Cc2ccc(C(=O)O)cc2)OCCCC[C@@H](C)O3)cc1 | 0.984
26 | Oc1ccccc1/N=C/c1ccncc1 | 0.953
27 | O=C(/C=C/c1cccc(-c2cn(-c3cccc(C(=O)N4CCC5(CC4)C(=O)NCN5c4ccccc4)c3)nn2)c1)NO | 0.972
28 | C[C@@H]1CN([C@H](C)CO)C(=O)c2cccc(NS(=O)(=O)c3ccc(F)cc3)c2O[C@@H]1CN(C)S(=O)(=O)c1cn(C)cn1 | 0.99
29 | COCC#Cc1cnc2c(c1)C(=O)N([C@H](C)CO)C[C@H](C)[C@@H](CN(C)S(=O)(=O)c1ccccc1)O2 | 1
30 | C[C@H](CO)N1C[C@H](C)[C@@H](CN(C)C(=O)Nc2ccc(C(F)(F)F)cc2)Oc2ccc(NS(=O)(=O)c3ccc(Cl)cc3)cc2CC1=O | 0.982
31 | COc1c(N2CC3CCCNC3C2)c(F)cc2c(=O)c(C(=O)O)cn(C3CC3)c12.Cl (stereo not drawn) | 0.0459 (active)
32 | CC(C)NC(=O)Nc1ccc2c(c1)C(=O)N([C@H](C)CO)C[C@H](C)[C@H](CN(C)CC1CCCCC1)OCCCC[C@@H](C)O2 | 0.955
33 | COc1ccc(CN(C)C[C@@H]2OCCCC[C@H](C)Oc3ccc(NS(=O)(=O)c4ccc(OC)cc4)cc3C(=O)N([C@H](C)CO)C[C@H]2C)cc1 | 0.994
34 | C[C@H]1CN([C@@H](C)CO)C(=O)Cc2cc(NC(=O)Cc3ccccc3)ccc2O[C@@H]1CN(C)S(=O)(=O)c1ccccc1 | 0.993
35 | O=C(Cn1cnnn1)NC1C(=O)N2C(C(=O)O)=C(CSc3nncs3)CSC12 (stereo not drawn) | 0.0457 (active)
36 | C[N+](C)(C)CCCCCC[N+](C)(C)C.[Br-].[Br-] | 0.862
37 | CCCCCc1ccccn1 | 0.974
38 | Cc1noc(C)c1NC(=O)N(C)C[C@@H]1OCCCC[C@H](C)Oc2ccc(NC(=O)CCC(F)(F)F)cc2C(=O)N([C@H](C)CO)C[C@@H]1C | 0.979
39 | C[C@H]1CCCCO[C@H](CN(C)C(=O)Cc2ccccc2)[C@@H](C)CN([C@@H](C)CO)C(=O)c2cc(NC(=O)c3ccccc3)ccc2O1 | 1.03
40 | CON=C(C(=O)NC1C(=O)N2C(C(=O)[O-])=C(COC(N)=O)CSC12)c1ccco1.[Na+] (stereo not drawn) | 0.0464 (active)
41 | Oc1c(Cl)cc(Cl)cc1Sc1cc(Cl)cc(Cl)c1O | 0.202
42 | Cn1nnnc1SCC1=C(C(=O)[O-])N2C(=O)C(NC(=O)C(OC=O)c3ccccc3)C2SC1.[Na+] (stereo not drawn) | 0.365

Row | SMILES | relative growth
43 | COc1ccc(C(=O)Nc2ccc3c(c2)C(=O)N(C)[C@@H]2CC[C@H](CC(=O)NCC4CC4)O[C@@H]2CO3)cc1 | 0.982
44 | C[C@@H]1CN([C@@H](C)CO)C(=O)Cc2cc(NC(=O)Nc3ccccc3)ccc2O[C@@H]1CN(C)Cc1ccc(Oc2ccccc2)cc1 | 0.967
45 | Nc1nc(/C(=N/O)C(=O)N[C@@H]2C(=O)N3C(C(=O)O)=C(/C=C4\CCN([C@@H]5CCNC5)C4=O)CS[C@H]23)ns1 | 0.0367 (active)
46 | Cc1ccc(S(=O)(=O)N(C)C[C@H]2Oc3c(NC(=O)c4ccncc4)cccc3C(=O)N([C@@H](C)CO)C[C@H]2C)cc1 | 1.01
47 | Cc1cc(C(C)(C)CC(C)(C)C)ccc1OCCOCC[N+](C)(C)Cc1ccccc1.[Cl-] | 0.0463 (active)
48 | C[C@H](CO)N1C[C@H](C)[C@@H](CN(C)C(=O)CN(C)C)Oc2ncc(-c3ccc(C(=O)N(C)C)cc3)cc2C1=O | 0.975
49 | Cc1noc(C)c1S(=O)(=O)Nc1ccc2c(c1)CC(=O)N([C@H](C)CO)C[C@@H](C)[C@H](CN(C)C(=O)NC(C)C)O2 | 1.03
50 | COc1ccc(NC(=O)N(C)C[C@@H]2Oc3ccc(NC(=O)Nc4ccc(C(F)(F)F)cc4)cc3C(=O)N([C@@H](C)CO)C[C@H]2C)cc1 | 1.03
51 | C[C@@H]1CN([C@@H](C)CO)S(=O)(=O)c2ccc(Br)cc2O[C@@H]1CN(C)S(=O)(=O)c1ccc(F)cc1 | 1.04
52 | CN(C)CCOC(c1ccccc1)c1ccccc1.Cn1c(=O)c2[nH]c(Cl)nc2n(C)c1=O | 0.0491 (active)
53 | C[N+]1(C)C2CCC1CC(OC(=O)C(O)c1ccccc1)C2.[Br-] (stereo not drawn) | 0.924
54 | Cl.Nc1ccn(C2OC(CO)C(O)C2(F)F)c(=O)n1 (stereo not drawn) | 1.09
55 | COCCNC(=O)C[C@H]1C[C@H]2c3cc(NS(C)(=O)=O)ccc3O[C@H]2[C@H](CO)O1 | 1.01
56 | C[C@@H]1CN([C@H](C)CO)C(=O)CCCn2cc(nn2)CO[C@H]1CN(C)C(=O)C1CC1 | 1.02
57 | CO[C@H]1CN(C)C(=O)c2cc(NS(=O)(=O)CC(F)(F)F)ccc2OC[C@@H](C)N(Cc2nccs2)C[C@@H]1C | 0.962
58 | CCCC[C@@H](O)c1ccccc1 | 0.992
59 | NCC1OC(OC2C(N)CC(N)C(O)C2OC2OC(CO)C(O)C2O)C(N)C(O)C1O.O=S(=O)(O)O (stereo not drawn) | 0.78
60 | Cc1noc(C)c1S(=O)(=O)N(C)C[C@@H]1Oc2ccc(NC(=O)Cc3cn(C)c4ccccc34)cc2CC(=O)N([C@H](C)CO)C[C@@H]1C | 1.01
61 | C[C@H]1CN([C@@H](C)CO)S(=O)(=O)c2ccc(-c3cncnc3)cc2O[C@@H]1CN(C)C(=O)NC1CCCC1 | 1
62 | CCN1CCN(c2cc3c(cc2F)c(=O)c(C(=O)O)cn3C2CC2)CC1 | 0.0449 (active)
63 | C[C@H]1CN([C@@H](C)CO)C(=O)Cc2cc(NS(=O)(=O)c3ccccc3)ccc2O[C@@H]1CN(C)S(C)(=O)=O | 0.961
